± gives the standard deviation of the averaged measurements.
Columns and labels:
Experiment in all cases: cell proliferation (confluence) relative to DMSO control; higher = less growth inhibition
Settings in all cases: 5 uM; 6 d
BT549 = system: BT549
Outline: (§1)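 Plates with 384 wells were seeded with triple-negative breast cancer cell lines at 500 cells per well, and epigenetic chemical probes in DMSO were added once the cells had attached, at a final 5 μM for 6 d. Imaging used an IncuCyte ZOOM with a ×10 objective in phase-contrast, and analysis used Incucyte 2016 software. With four replicate wells per compound, confluence was normalised to wells holding DMSO alone.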

CAL120 = system: CAL120
Outline: as §1

HCC1143 = system: HCC1143
Outline: as §1

HCC1395 = system: HCC1395
Outline: as §1

HCC153 = system: HCC153
Outline: as §1

HCC1806 = system: HCC1806
Outline: as §1

HCC38 = system: HCC38
Outline: as §1

HCC70 = system: HCC70
Outline: as §1

Hs578-T = system: Hs578-T
Outline: as §1

MB157 = system: MB157
Outline: as §1

SUM149-PT = system: SUM149-PT
Outline: as §1

SUM159-PT = system: SUM159-PT
Outline: as §1

Row | Structure (SMILES) | cell proliferation (BT549) [%] | cell proliferation (CAL120) [%] | cell proliferation (HCC1143) [%] | cell proliferation (HCC1395) [%] | cell proliferation (HCC153) [%] | cell proliferation (HCC1806) [%] | cell proliferation (HCC38) [%] | cell proliferation (HCC70) [%] | cell proliferation (Hs578-T) [%] | cell proliferation (MB157) [%] | cell proliferation (SUM149-PT) [%] | cell proliferation (SUM159-PT) [%]
1 | O=C(/C=C/N1C[C@H]2C[C@@H]1CN2c1ccccn1)c1ccccc1O | 99.79 ± 0.1 | 93.4 ± 2.2 | 99.25 ± 0.15 | 99.895 ± 0.019 | 87.8 ± 2.8 | 99.849 ± 0.052 | 99.917 ± 0.014 | 99.13 ± 0.33 | 98.15 ± 0.9 | 98.9 ± 1 | 29.1 ± 5.7 | 99.994 ± 0.0044
2 | CC(C)Oc1ccc(-c2c[nH]cc2CN(C)CCN)cc1 | 90.4 ± 3.7 | 99.34 ± 0.54 | 97.6 ± 0.99 | 99.982 ± 0.016 | 59.3 ± 2.6 | 80.7 ± 11 | 99.56 ± 0.26 | 94.5 ± 2.1 | 95.4 ± 1.7 | 93.7 ± 4.8 | 67.6 ± 13 | 99.843 ± 0.074
3 | Cn1cc(CCn2cnc(-c3cnn(C)c3)c2-c2ccc(C#N)cc2)cn1 | 98.99 ± 0.43 | 97.56 ± 0.71 | 98.1 ± 2.2 | 99.977 ± 0.017 | 58.1 ± 13 | 76.7 ± 11 | 99.38 ± 0.67 | 85.1 ± 8.9 | 97.89 ± 0.77 | 62.6 ± 28 | 92.6 ± 3.4 | 99.988 ± 0.012
4 | Clc1cc2c(NC3CCCC3)nnc(-c3ccncc3)c2cc1Cl | 99.863 ± 0.055 | 83.4 ± 7.1 | 99.1 ± 1.1 | 99.965 ± 0.029 | 87.7 ± 5.4 | 98.95 ± 0.87 | 99.63 ± 0.21 | 99.12 ± 0.58 | 97.48 ± 0.54 | 98.8 ± 1.5 | 64.6 ± 19 | 99.992 ± 0.0029
5 | COc1cc2c(NC3CCN(C(C)C)CC3)nc(C3CCCCC3)nc2cc1OCCCN1CCCC1 | 99.51 ± 0.12 | 81.6 ± 8.8 | 98.93 ± 0.9 | 99.3 ± 0.76 | 89 ± 4.7 | 99.53 ± 0.2 | 99.86 ± 0.072 | 98.64 ± 0.65 | 98.1 ± 1.1 | 67.8 ± 16 | 91.8 ± 8.8 | 99.996 ± 0.0018
6 | CC(C)Oc1ccc(-c2c[nH]cc2CN(C)CCO)cc1 | 97.58 ± 0.92 | 97.5 ± 1.6 | 96.98 ± 0.82 | 99.978 ± 0.011 | 61.5 ± 8.3 | 81.7 ± 3.2 | 99.55 ± 0.37 | 97.3 ± 1.8 | 97.16 ± 0.64 | 94.2 ± 3.9 | 74 ± 11 | 99.986 ± 0.014
7 | COc1ccc(CCc2nc3cc(-c4c(C)noc4C)ccc3n2C[C@H](C)N2CCOCC2)cc1Cl | 98.71 ± 0.76 | 99.636 ± 0.017 | 98.527 ± 0.086 | 99.941 ± 0.031 | 48.7 ± 1.4 | 82.67 ± 0.12 | 99.927 ± 0.017 | 99.75 ± 0.26 | 96.9 ± 1 | 90.6 ± 2.1 | 34.4 ± 3.4 | 99.994 ± 0.0041
8 | CCCc1cc(C)[nH]c(=O)c1CNC(=O)c1cc(-c2ccc(N3CCN(C(C)C)CC3)nc2)cc2c1cnn2C(C)C | 21 ± 7.7 | 85.5 ± 11 | 98.86 ± 0.59 | 99.88 ± 0.14 | 91.8 ± 4.8 | 92.4 ± 6.9 | 99.93 ± 0.072 | 80 ± 8.9 | 97 ± 2 | 46.2 ± 22 | 11.5 ± 5.8 | 99.997 ± 0.002
9 | CCCc1cc(C)n(C)c(=O)c1CN(C)C(=O)c1cc(-c2ccc(N3CCN(C(C)C)CC3)nc2)cc2c1cnn2C(C)C | 99.971 ± 0.015 | 93.4 ± 3.8 | 99.3 ± 0.59 | 99.983 ± 0.016 | 84.6 ± 3.8 | 99.889 ± 0.049 | 99.77 ± 0.13 | 97.3 ± 2.3 | 97.89 ± 0.81 | 87.5 ± 6.8 | 84.2 ± 10 | 99.997 ± 0.0012
10 | COc1cc(-c2cn(C)c(=O)c3cnccc23)c(OC)cc1CN(C)C | 99.729 ± 0.064 | 96.7 ± 2 | 96.9 ± 3.3 | 99.978 ± 0.01 | 55.9 ± 8.2 | 65.4 ± 6 | 99.64 ± 0.17 | 96.2 ± 2.6 | 98.52 ± 0.23 | 88.3 ± 10 | 74.4 ± 19 | 99.991 ± 0.0063
11 | CN(C)[C@H]1CN(C2CCc3cccc(F)c32)C[C@@H]1c1ccc(N2CCN(S(C)(=O)=O)CC2)cc1 (some centres not stated) | 99.839 ± 0.071 | 91.9 ± 3.3 | 99.22 ± 0.33 | 99.91 ± 0.14 | 83.7 ± 2.5 | 99.14 ± 0.58 | 99.71 ± 0.21 | 82.3 ± 13 | 97.33 ± 0.62 | 91.6 ± 4.3 | 87.8 ± 10 | 99.996 ± 0.0017
12 | Cc1cc(=O)n(C)c2cc(N3C(=O)CC[C@H](NS(=O)(=O)CC(C)C)[C@H]3c3ccc(Cl)cc3)ccc12 | 98.62 ± 0.82 | 98.85 ± 0.5 | 99.53 ± 0.27 | 99.99 ± 0.01 | 55.4 ± 11 | 81.7 ± 5.8 | 99.02 ± 0.89 | 85.8 ± 9.3 | 98.75 ± 0.26 | 71 ± 19 | 82.6 ± 16 | 99.951 ± 0.055
13 | O=C(c1ccc(C(=O)N2CCC(N3CCCC3)CC2)c(Nc2ccccc2)c1)N1CCC(N2CCCC2)CC1 | 99.63 ± 0.2 | 95.4 ± 2.1 | 99.64 ± 0.16 | 99.874 ± 0.068 | 89.5 ± 3.3 | 99.832 ± 0.085 | 99.81 ± 0.17 | 99.24 ± 0.6 | 98.8 ± 0.39 | 99.13 ± 0.32 | 89.4 ± 9.2 | 99.998 ± 0.0015
14 | CCCc1cc(C)[nH]c(=O)c1CNC(=O)c1cc(-c2ccnc(N3CCN(C)CC3)c2)cc2c1cnn2C(C)C | 99.876 ± 0.081 | 94.6 ± 4 | 99.63 ± 0.27 | 99.992 ± 0.007 | 88.3 ± 2.3 | 99.64 ± 0.32 | 99.73 ± 0.33 | 97.6 ± 2.6 | 97.34 ± 0.48 | 95.1 ± 5.6 | 61.1 ± 10 | 99.976 ± 0.033
15 | COc1c(C)cc(NC(=O)c2nn(Cc3ccc(F)cc3)c3c2CN(C(=O)c2ccc[nH]2)C[C@]3(C)C(N)=O)cc1C | 95.2 ± 2.6 | 98.5 ± 1.5 | 97.72 ± 0.68 | 99.916 ± 0.05 | 56.1 ± 5.2 | 76.3 ± 3.2 | 99.26 ± 0.96 | 99.43 ± 0.33 | 98.56 ± 0.55 | 93.7 ± 9.7 | 75.6 ± 20 | 99.971 ± 0.051
16 | COc1ccccc1S(=O)(=O)Nc1ccc2c(c1)CN(C)C(=O)N2 | 95.7 ± 1.4 | 50.1 ± 11 | 97.21 ± 0.84 | 98.12 ± 0.25 | 59.7 ± 1.8 | 38.5 ± 27 | 35.2 ± 7.6 | 81.7 ± 7.9 | 47.7 ± 1.6 | 50.9 ± 5.5 | 20.8 ± 3.4 | 97.92 ± 0.3
